The values below come from the OligoGym collection.
Note: reference of the scale not given here.

For one test, the target named is SRC. The experiment in a line: pooled miR-30 sensor sort-seq; sequence = guide strand. As to conditions: shRNA.
In turn, TCTCGCACGAGGAAGGTCCCTC showed a sensor-assay potency score (higher = more potent) of -0.579.
TCGTGGTCTCACTTTCTCGCAC displayed a sensor-assay potency score (higher = more potent) of -0.731.
Turning to TGTCTGTCCTGTGCTGAGCGAG, the sensor-assay potency score (higher = more potent) is -1.15.
As to TGAAGGACAGGTCTGTCTCCGT, the sensor-assay potency score (higher = more potent) is -0.405.
The sequence TCATTGTCTTCAATGAGCCGAG returned a sensor-assay potency score (higher = more potent) of -0.463.
Sequence TGTGTTGTTGACAATCTGGAGC had a sensor-assay potency score (higher = more potent) of -0.666.
TCCGACTTGATGGTGAAGCGGC displayed a sensor-assay potency score (higher = more potent) of -0.784.

The next test addresses SREBF2. The test is described as above. To be noted: shRNA.
The sequence TTAGCTTCGTCTTCAAAGCCTG yielded a sensor-assay potency score (higher = more potent) of -0.243.
TTTATGATTGACCTGCTGCAAG came in with a sensor-assay potency score (higher = more potent) of -1.02.
For TAAAATGAGAGCGCACAGCTGC, the sensor-assay potency score (higher = more potent) is -0.945.
Consider ATTACTGACAAATTGCAGCATC, for which the sensor-assay potency score (higher = more potent) was -0.795.
As for TCATGCAGGAACACCTTGCGGT, the sensor-assay potency score (higher = more potent) is 0.123.
For TTAACAATCATCTGCTGGCAGT, the sensor-assay potency score (higher = more potent) was -1.13.
On the same count and under the same terms, under TCGAATGACAGGACACTGCGGC stands -0.313; under TAGCTTCGTCTTCAAAGCCTGC, -1.4; under TTGATTACTGACAAATTGCAGC, -0.488.
With TTTGATGTAATCAATGGCCTTC, the sensor-assay potency score (higher = more potent) worked out at 0.209.
Regarding TTCACAGCTCTCTTCTTCCTGG, the sensor-assay potency score (higher = more potent) was 0.117.
